Test results taken from PubChem BioAssay AID1159580 (chemical genetic matrix, 2015).
Where “and” joins values, the source holds several entries; their conditions need not be identical. Equal entries are not always repeated. Screen size: about 5,500 compounds; about 2,000 (36%) were called active. About 18% were inconclusive and are not listed. Cut-off read from the data, not from the text of the source: active = normalized growth mostly below about 0.91 (no sharp cut-off); inconclusive = no clear call, values can overlap the other calls; inactive = mostly above about 0.92. This is one part of the list.

Experiment: chemical genetic growth profiling, strain panel (AID 1159580);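 note: tested at 20 µM; growth read once vehicle control cultures reached saturation at 30 °C; 1 = growth at the plate median or of vehicle wells; lower values mean less growth of the strain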
Settings: S. cerevisiae deletion strains, growth OD

Measured: normalized growth

C[C@]12CCC3c4ccc(OS(=O)(=O)O)cc4CCC3C1CC[C@H]2O (some centres undefined)
inactive: locus YAL013W, strain DEP1, stronger effect = lower value 0.998 | locus YAL021C, strain ccr4, stronger effect = lower value 0.986 | locus YAL026C, strain drs2, stronger effect = lower value 0.973 | locus YAL030W, strain snc1, stronger effect = lower value 1 | locus YBL061C, strain skt5, stronger effect = lower value 0.969 | locus YBR009C, strain hhf1, stronger effect = lower value 1.04 | locus YBR021W, strain FUR4, stronger effect = lower value 0.983 | locus YBR023C, strain chs3, stronger effect = lower value 0.966 | locus YBR171W, strain sec66, stronger effect = lower value 0.983 | locus YBR229C, strain ROT2, stronger effect = lower value 0.988 | locus YBR231C, strain swc5, stronger effect = lower value 0.993 | locus YBR279W, strain paf1, stronger effect = lower value 0.978 | locus YCL011C, strain gbp2, stronger effect = lower value 0.961 | locus YCL016C, strain dcc1, stronger effect = lower value 0.948 | locus YCL029C, strain bik1, stronger effect = lower value 0.99 | locus YCL061C, strain MRC1, stronger effect = lower value 0.975 | locus YCL069W, strain vba3, stronger effect = lower value 0.985 | locus YCR088W, strain abp1, stronger effect = lower value 0.983 | locus YDL005C, strain med2, stronger effect = lower value 0.984 | locus YDL035C, strain GPR1, stronger effect = lower value 0.991 | locus YDL040C, strain nat1, stronger effect = lower value 0.985 | locus YDL074C, strain BRE1, stronger effect = lower value 1.02 | locus YDL101C, strain DUN1, stronger effect = lower value 0.996 | locus YDL134C, strain PPH21, stronger effect = lower value 0.978 | locus YDL185W, strain tfp1, stronger effect = lower value 0.99 | locus YDL192W, strain arf1, stronger effect = lower value 0.987 | locus YDR001C, strain nth1, stronger effect = lower value 0.974 | locus YDR069C, strain doa4, stronger effect = lower value 0.981 | locus YDR101C, strain arx1, stronger effect = lower value 0.988 | locus YDR137W, strain rgp1, stronger effect = lower value 0.955 | locus YDR150W, strain NUM1, stronger effect = lower value 0.997 | locus YDR159W, strain sac3, stronger effect = lower value 0.984 | locus YDR162C, strain NBP2, stronger effect = lower value 0.986 | locus YDR195W, strain ref2 0.97 | locus YDR297W, strain sur2, stronger effect = lower value 0.986 | locus YDR318W, strain mcm21, stronger effect = lower value 0.986 | locus YDR334W, strain swr1, stronger effect = lower value 0.968 | locus YDR335W, strain msn5, stronger effect = lower value 0.968 | locus YDR388W, stronger effect = lower value 0.986 | locus YDR392W, strain spt3, stronger effect = lower value 0.907 | locus YDR502C, strain sam2, stronger effect = lower value 0.986 | locus YEL003W, strain gim4, stronger effect = lower value 1 | locus YEL037C, strain rad23, stronger effect = lower value 0.989 | locus YEL061C, strain CIN8 (second series), stronger effect = lower value 0.981 | locus YEL061C, strain CIN8, stronger effect = lower value 0.996 | locus YER015W, strain faa2, stronger effect = lower value 0.986 | locus YER016W, strain bim1, stronger effect = lower value 0.942 | locus YER110C, stronger effect = lower value 0.978 | locus YER111C, strain swi4, stronger effect = lower value 0.965 | locus YER155C, strain BEM2 (second series), stronger effect = lower value 1 | locus YER155C, strain BEM2, stronger effect = lower value 0.994 | locus YER167W, strain BCK2, stronger effect = lower value 0.987 | locus YFR010W, strain ubp6, stronger effect = lower value 0.998 | locus YGL078C, strain dbp3, stronger effect = lower value 0.986 | locus YGL086W, strain mad1, stronger effect = lower value 0.988 | locus YGL167C, strain pmr1, stronger effect = lower value 0.973 | locus YGL173C, strain kem1, stronger effect = lower value 0.999 | locus YGL227W, strain vid30, stronger effect = lower value 0.981 | locus YGL240W, strain doc1, stronger effect = lower value 1.01 | locus YGL248W, strain PDE1, stronger effect = lower value 0.997 | locus YGL253W, strain hxk2, stronger effect = lower value 0.953 | locus YGR078C, strain PAC10, stronger effect = lower value 1.01 | locus YGR135W, strain pre9, stronger effect = lower value 0.96 | locus YGR229C, strain SMI1, stronger effect = lower value 1.01 | locus YGR252W, strain gcn5, stronger effect = lower value 0.997 | locus YHR013C, strain ard1, stronger effect = lower value 0.92 | locus YHR027C, strain rpn1, stronger effect = lower value 0.965 | locus YHR030C, strain SLT2, stronger effect = lower value 0.99 and 0.957 | locus YHR079C, strain IRE1 (second series), stronger effect = lower value 0.986 | locus YHR079C, strain IRE1, stronger effect = lower value 0.959 | locus YHR094C, strain hxt1, stronger effect = lower value 0.987 | locus YHR129C, strain ARP1, stronger effect = lower value 0.988 | locus YHR142W, strain chs7, stronger effect = lower value 0.951 | locus YHR200W, strain rpn10, stronger effect = lower value 0.987 | locus YIL066C, strain RNR3, stronger effect = lower value 0.984 | locus YIL073C, strain SPO22, stronger effect = lower value 0.954 | locus YIL125W, strain kgd1, stronger effect = lower value 0.988 | locus YIR030C, strain dcg1, stronger effect = lower value 0.992 | locus YJL092W, strain hpr5, stronger effect = lower value 0.978 | locus YJL095W, strain BCK1 (second series), stronger effect = lower value 0.969 | locus YJL095W, strain BCK1, stronger effect = lower value 1.02 and 0.969 | locus YJL115W, strain asf1, stronger effect = lower value 0.947 | locus YJL129C, strain trk1, stronger effect = lower value 0.911 | locus YJL134W, strain LCB3, stronger effect = lower value 0.993 | locus YJL154C, strain vps35, stronger effect = lower value 0.976 | locus YJL164C, strain tpk1, stronger effect = lower value 0.983 | locus YJL166W, strain qcr8, stronger effect = lower value 0.998 | locus YJL168C, strain set2, stronger effect = lower value 1 | locus YJL187C, strain SWE1 (second series), stronger effect = lower value 1.01
